The source of these data is PubChem BioAssay (Tox21).

Inconclusive results are not listed. Entries that show only a call come without a potency. Activity calls are given as the source filed them. Calls follow the shape of the full dose curve.

The nature of this test: qHTS assay for small molecule agonists of the p53 signaling pathway - cell viability (AID 651633).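 Also: p53RE-bla HCT reporter cells with a stable beta-lactamase p53 reporter; nearly all actives have a fitted effect of over 30% in size.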 The following applies: p53RE-bla HCT-116 viability, ATP luminescence, 16 h; series mostly up to 83.3 µM. From the text:
National Center for Advancing Translational Sciences [NCATS]
NIH Chemical Genomics Center [NCGC]
U.S. Environmental Protection Agency [EPA]
National Institutes of Environmental Health Sciences [NIEHS]
National Toxicology Program [NTP]
U.S. Food and Drug Administration [FDA]
p53, a tumor suppressor protein, is activated following cellular insult, including DNA damage and other cellular stresses. The activation of p53 regulates cell fate by inducing DNA repair, cell cycle arrest, apoptosis, or cellular senescence. The activation of p53, therefore, is a good indicator of DNA damage and other cellular stresses. […] The activation of the reporter gene under culture conditions can be detected by fluorescence intensity. This cell line was used to screen the Tox21 compound library in a 1536-well plate format and to identify agonists that activate the p53 signaling pathway.
Tox21 Assay Protocol Summary:
The p53RE-bla cells were dispensed at 4,000 cells/5 ul/well in 1536-well black wall/clear bottom plates using a Multidrop dispenser. After the assay plates were incubated at a 37 C/5% CO2 incubator for 5 hours, 23 nL of compounds dissolved in DMSO, positive controls or DMSO only was transferred to the assay plate by a pin tool. The plates were incubated at 37 C for 16 hours. After 1 uL of LiveBLAzerTM B/G FRET substrate was added using a Flying Reagent Dispenser, the plates were incubated at room temperature for 2 hours, and fluorescence intensity was measured by an Envision plate reader.
For cell viability readout that measures cytotoxicity, 4 ul/well of CellTiter-Glo reagent was added into the assay plates using a Flying Reagent Dispenser. After 30 min incubation at room temperature, the luminescence intensity in the plates was measured using a ViewLux plate reader.
In general terms: qHTS replaces the single test concentration by a dilution series.
`c1ccc2c(c1)CCNC2`: the Potency entry is “inactive”.
In the case of `C=C(C)[C@H]1CN[C@H](C(=O)O)[C@H]1CC(=O)O`, the Potency entry was “inactive”.
Take `C#CCOC(=O)/C=C(C)/C=C/CC(C)CCCC(C)C` (stereo not given): the Potency result is “inactive”.
In the case of `C=C(Cl)CSC(=S)N(CC)CC`, the Potency result was “inactive”.
Next, `CN(C)C(=O)Oc1cc(OC(=O)N(C)C)cc(C(O)CNC(C)(C)C)c1` (stereo not given): “inactive”; `C[C@H]1CCCC(=O)CCC/C=C/c2cc(O)cc(O)c2C(=O)O1`: “inactive”; `CON(C)C(=O)Nc1ccc(Br)cc1`: “inactive”.
Consider `CC(C)(O)C(Cl)(Cl)Cl`, for which the Potency result is “inactive”.
The value for `CCOC(=O)c1ncn2c1CN(C)C(=O)c1c(I)cccc1-2` was “inactive”; that for `CCOP(=S)(OCC)Oc1ccc(Cl)cc1Cl` was “inactive”; that for `CS(=O)(=O)c1ccc(C(=O)C2C(=O)CCCC2=O)c(Cl)c1COCC(F)(F)F` was “inactive”.
Next, `CC(C)N(Cc1ccccc1)C(=O)C(C)(C)C`: “inactive”; `Oc1ccc(Cc2ccc(O)cc2)cc1`: “inactive”; `Clc1nc(Cl)nc(Nc2ccccc2Cl)n1`: “inactive”.
Next, `COc1ccccc1OC`: “inactive”.
On to `CC[C@@H](CO)NC(=O)[C@@H]1C=C2c3cccc4[nH]cc(c34)C[C@H]2N(C)C1`, for which the Potency result is “inactive”.
Turning to `BrCc1ccc(Br)cc1`, the Potency entry is “inactive”.
With `O=C(O)C(Cl)Br` (stereo not given), the Potency result is “inactive”.
In the case of `OP(O)c1ccccc1`, the Potency result was “inactive”.
Next, `NCC1(CC(=O)O)CCCCC1`: “inactive”; `ClC(Cl)(Cl)Cl`: “inactive”; `C[C@H](CN1CCOCC1)C(C(=O)N1CCCC1)(c1ccccc1)c1ccccc1`: “inactive”.
As to `O=C(Cl)c1ccccc1`, the Potency entry is “inactive”.
Next, `ClCOCCl`: “inactive”; `Nc1c(Cl)c(F)nc(OCC(=O)O)c1Cl`: “inactive”.
The value for `Cn1c(CCCC(=O)O)nc2cc(N(CCCl)CCCl)ccc21` was “inactive”.
For the compound `O=C/C=C/c1ccco1`, the Potency result was “inactive”.
Consider `CCOC(=O)C(Cl)Cc1cc(-n2nc(C)n(C(F)F)c2=O)c(F)cc1Cl` (stereo not given), for which the Potency result is “inactive”.
Next, `COP(=O)(OC)O/C(C)=C/C(=O)N(C)C`: “inactive”; `CNC(=O)Oc1ccccc1C(C)C`: “inactive”; `CCN(CC)C1CCCCC1`: “inactive”.
The value for `CC(C)C(C)(N)C#N` (stereo not given) was “inactive”; that for `CC[C@H](O)C(C[C@H](C)N(C)C)(c1ccccc1)c1ccccc1` was “inactive”; that for `CC[C@H](N)c1ccccc1` was “inactive”.
As to `O=C(Cl)/C=C/C(=O)Cl`, the Potency result was “inactive”.
The value for `Oc1ccc2c3c1O[C@H]1[C@@H](O)C=C[C@H]4[C@@H](C2)NCC[C@@]341` was “inactive”; that for `O=C1C2CC=CCC2C(=O)N1SC(Cl)(Cl)Cl` (stereo not given) was “inactive”; that for `CCC(=O)OC1(c2ccccc2)CCN(C)CC1` was “inactive”.
Consider `CN(C)CCc1c[nH]c2cccc(OP(=O)(O)O)c12`, for which the Potency entry was “inactive”.
On to `CC(C)(C1CCC(O)CC1)C1CCC(O)CC1` (stereo not given), for which the Potency result was “inactive”.
